Several values for one entry are separate records, joined by “and”; a condition that tells them apart may be missing. Equal entries are not always repeated. Inconclusive results are not listed. Activity calls are given as the source filed them. Calls come from the whole dose curve; as a rule, active = well fitted cell-killing curve with a large enough effect; inconclusive = small, poorly fitted or top-dose-only effect, or effect the other way; inactive = no such curve, though single readings can be large or run the other way.
Potency is the fitted concentration of half-maximal effect.

This assay in a line: Viability qHTS for spleen associated tyrosine kinase inhibitor (SYKi) drug resistant MV4-11 cells (AID 1963824). Note: nearly all actives have a fitted effect of over 35% in size. The note with it: SYKi-resistant MV4-11 viability, CellTiter-Glo, 72 h; series mostly up to 45 µM; viability, % of control: at the top concentration. In a few lines:
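SYK inhibitor-resistant MV4-11 AML cells, 500 per well, added to predispensed compounds and incubated 72 hr at 37 C, 5% CO2. Viability measured by CellTiter-Glo luminescence after 10 min at room temperature.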
On the technique in general: qHTS replaces the single test concentration by a dilution series.
As to `COc1cc(/C=C/C=O)cc(OC)c1O[C@@H]1O[C@H](CO)[C@@H](O)[C@H](O)[C@H]1O`, the “viability, % of control” value was 85.6% (inactive).

With `CCOC(=O)c1cnn(-c2ccc(NC(=O)C(Cl)=C(Cl)Cl)cc2)c1C(F)(F)F`, the Potency was 366 nM (active).

`Cc1ccc([C@@H]2O[C@H](CO)[C@@H](O)[C@H](O)[C@H]2O)cc1Cc1ccc(-c2ccc(F)cc2)s1`: the Potency was 16600 nM (active).

`C[C@@H]1O[C@@H](O[C@H]2[C@H](O[C@H]3[C@H](O[C@H]4CC[C@@]5(C)C(CC[C@]6(C)C5CC=C5[C@@H]7CC(C)(C)C[C@@H](O)[C@]7(C)CC[C@]56C)[C@@]4(C)CO)O[C@H](C(=O)O)[C@@H](O)[C@@H]3O)O[C@H](C(=O)O)[C@H](O)[C@@H]2O)[C@H](O)[C@H](O)[C@H]1O` (some centres undefined): the viability, % of control is 86.7% [at 9.25 µM] (inactive).

Consider `O=C(c1ccc(F)c(F)c1Nc1ccc(I)cc1F)N1CC(O)(C2CCCCN2)C1` (centres undefined), for which the Potency is 326 nM (active).

Take `CC1(C)CC[C@]2(C(=O)O[C@@H]3O[C@H](CO)[C@@H](O)[C@H](O)[C@H]3O)CC[C@]3(C)C(=CCC4[C@@]5(C)C[C@@H](O)[C@H](O)C(CO)(CO)C5CC[C@]43C)C2[C@@H]1O` (some centres undefined): the “viability, % of control” value was 99.1% [at 17.3 µM] (inactive).

As to `COc1c2c(c(C)c3c1C(=O)OC3)O[C@@]1(C)C[C@@H](O)[C@]34O[C@](OC)(CC[C@]3(C)[C@H]1C2)OC4(C)C`, the “viability, % of control” value was 72.9% [at 17.3 µM] (inactive).

For the compound `O=C(C(c1ccccc1)c1ccccc1)N1CCN(CC(O)COc2cccc3ncccc23)CC1` (centres undefined), the Potency is 10.3 µM (active) and 11.8 µM (active).

Take `Cc1[nH]c(/C=C2\C(=O)Nc3ccc(S(=O)(=O)Cc4c(Cl)cccc4Cl)cc32)c(C)c1C(=O)N1CCC[C@@H]1CN1CCCC1`: the Potency is 1860 nM (active).
